In PubChem BioAssay AID1159580 (chemical genetic matrix, 2015):
Values joined by “and” are separate entries in the source; they are usually repeats but may differ in a detail not shown here. Equal values may be shown once. The whole screen tested about 5,500 compounds, of which about 2,000 (36%) were called active. Not shown: some 18% with an inconclusive outcome. Rule as the data show it: active = normalized growth mostly below about 0.91 (no sharp cut-off); inconclusive = no clear call, values can overlap the other calls; inactive = mostly above about 0.92. Some of the results follow.

Assay: chemical genetic growth profiling, strain panel (AID 1159580);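 also: tested at 20 µM; growth read once vehicle control cultures reached saturation at 30 °C; 1 = growth at the plate median or of vehicle wells; lower values mean less growth of the strain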
Details: S. cerevisiae deletion strains, growth OD

Measured: normalized growth

Nc1ccc(S(=O)(=O)c2ccc(N)cc2)cc1
inactive: locus YAL013W, strain DEP1, stronger effect = lower value 1.01 | locus YAL021C, strain ccr4, stronger effect = lower value 0.99 | locus YAL026C, strain drs2, stronger effect = lower value 1 | locus YAL030W, strain snc1, stronger effect = lower value 0.976 | locus YBL061C, strain skt5, stronger effect = lower value 0.993 | locus YBR009C, strain hhf1, stronger effect = lower value 1 | locus YBR021W, strain FUR4, stronger effect = lower value 1.04 | locus YBR023C, strain chs3, stronger effect = lower value 0.979 | locus YBR171W, strain sec66, stronger effect = lower value 1 | locus YBR229C, strain ROT2, stronger effect = lower value 1.01 | locus YBR231C, strain swc5, stronger effect = lower value 0.975 | locus YBR279W, strain paf1, stronger effect = lower value 0.983 | locus YCL011C, strain gbp2, stronger effect = lower value 0.999 | locus YCL016C, strain dcc1, stronger effect = lower value 0.997 | locus YCL029C, strain bik1, stronger effect = lower value 1.03 | locus YCL069W, strain vba3, stronger effect = lower value 1.01 | locus YCR088W, strain abp1, stronger effect = lower value 1.01 | locus YDL005C, strain med2, stronger effect = lower value 0.98 | locus YDL035C, strain GPR1, stronger effect = lower value 1.03 | locus YDL040C, strain nat1, stronger effect = lower value 0.991 | locus YDL074C, strain BRE1, stronger effect = lower value 1.02 | locus YDL101C, strain DUN1, stronger effect = lower value 1.02 | locus YDL134C, strain PPH21, stronger effect = lower value 1.02 | locus YDL185W, strain tfp1, stronger effect = lower value 1.02 | locus YDL192W, strain arf1, stronger effect = lower value 1.01 | locus YDR001C, strain nth1, stronger effect = lower value 1 | locus YDR069C, strain doa4, stronger effect = lower value 0.987 | locus YDR101C, strain arx1, stronger effect = lower value 0.987 | locus YDR137W, strain rgp1, stronger effect = lower value 1.01 | locus YDR159W, strain sac3, stronger effect = lower value 0.979 | locus YDR162C, strain NBP2, stronger effect = lower value 1.04 | locus YDR195W, strain ref2 0.939 | locus YDR297W, strain sur2, stronger effect = lower value 0.996 | locus YDR318W, strain mcm21, stronger effect = lower value 1.01 | locus YDR334W, strain swr1, stronger effect = lower value 0.986 | locus YDR335W, strain msn5, stronger effect = lower value 1 | locus YDR388W, stronger effect = lower value 1 | locus YDR392W, strain spt3, stronger effect = lower value 0.992 | locus YDR502C, strain sam2, stronger effect = lower value 1 | locus YEL003W, strain gim4, stronger effect = lower value 1.01 | locus YEL037C, strain rad23, stronger effect = lower value 1.01 | locus YEL061C, strain CIN8 (second series), stronger effect = lower value 1 | locus YEL061C, strain CIN8, stronger effect = lower value 1.01 | locus YER015W, strain faa2, stronger effect = lower value 0.999 | locus YER016W, strain bim1, stronger effect = lower value 0.991 | locus YER110C, stronger effect = lower value 0.993 | locus YER111C, strain swi4, stronger effect = lower value 1.02 | locus YER155C, strain BEM2 (second series), stronger effect = lower value 0.954 | locus YER155C, strain BEM2, stronger effect = lower value 1.02 | locus YER167W, strain BCK2, stronger effect = lower value 1.02 | locus YFR010W, strain ubp6, stronger effect = lower value 0.988 | locus YGL078C, strain dbp3, stronger effect = lower value 0.993 | locus YGL086W, strain mad1, stronger effect = lower value 1 | locus YGL167C, strain pmr1, stronger effect = lower value 0.995 | locus YGL173C, strain kem1, stronger effect = lower value 0.979 | locus YGL227W, strain vid30, stronger effect = lower value 1.01 | locus YGL240W, strain doc1, stronger effect = lower value 0.988 | locus YGL248W, strain PDE1, stronger effect = lower value 1.02 | locus YGL253W, strain hxk2, stronger effect = lower value 0.99 | locus YGR135W, strain pre9, stronger effect = lower value 1.01 | locus YGR229C, strain SMI1, stronger effect = lower value 1.03 | locus YGR252W, strain gcn5, stronger effect = lower value 1.01 | locus YHR013C, strain ard1, stronger effect = lower value 0.973 | locus YHR027C, strain rpn1, stronger effect = lower value 0.991 | locus YHR030C, strain SLT2, stronger effect = lower value 1.02 and 1.01 | locus YHR079C, strain IRE1 (second series), stronger effect = lower value 1.01 | locus YHR079C, strain IRE1, stronger effect = lower value 1.03 | locus YHR094C, strain hxt1, stronger effect = lower value 1.01 | locus YHR129C, strain ARP1, stronger effect = lower value 1.01 | locus YHR142W, strain chs7, stronger effect = lower value 1.01 | locus YHR200W, strain rpn10, stronger effect = lower value 1 | locus YIL066C, strain RNR3, stronger effect = lower value 1.02 | locus YIL073C, strain SPO22, stronger effect = lower value 1.03 | locus YIL125W, strain kgd1, stronger effect = lower value 1.01 | locus YIR030C, strain dcg1, stronger effect = lower value 1.01 | locus YJL092W, strain hpr5, stronger effect = lower value 0.998 | locus YJL095W, strain BCK1 (second series), stronger effect = lower value 0.983 | locus YJL095W, strain BCK1, stronger effect = lower value 1.02 and 1.03 | locus YJL115W, strain asf1, stronger effect = lower value 1 | locus YJL129C, strain trk1, stronger effect = lower value 0.991 | locus YJL134W, strain LCB3, stronger effect = lower value 1.03 | locus YJL154C, strain vps35, stronger effect = lower value 0.987 | locus YJL164C, strain tpk1, stronger effect = lower value 0.987 | locus YJL166W, strain qcr8, stronger effect = lower value 1 | locus YJL168C, strain set2, stronger effect = lower value 0.996 | locus YJL187C, strain SWE1 (second series), stronger effect = lower value 1.01 | locus YJL187C, strain SWE1, stronger effect = lower value 1 | locus YJR043C, strain POL32, stronger effect = lower value 1.01 | locus YJR066W, strain TOR1, stronger effect = lower value 0.98 | locus YJR075W, strain HOC1, stronger effect = lower value 1.02 | locus YKL009W, strain mrt4, stronger effect = lower value 0.988 | locus YKL068W, stronger effect = lower value 1.01 | locus YKL085W, strain MDH1 (second series), stronger effect = lower value 1.01 | locus YKL085W, strain MDH1, stronger effect = lower value 1.01 | locus YKL160W, strain elf1, stronger effect = lower value 0.988 | locus YKR001C, strain vps1, stronger effect = lower value 0.994 | locus YKR026C, strain gcn3, stronger effect = lower value 0.99 | locus YKR091W, strain srl3, stronger effect = lower value 1 | locus YLL001W, strain dnm1, stronger effect = lower value 0.991 | locus YLL026W, stronger effect = lower value 0.987 | locus YLL041C, strain sdh2, stronger effect = lower value 1.01 | locus YLR027C, strain aat2, stronger effect = lower value 1 | locus YLR039C, strain RIC1, stronger effect = lower value 0.972 | locus YLR058C, strain SHM2, stronger effect = lower value 1.02 | locus YLR102C, strain apc9, stronger effect = lower value 1.01 | locus YLR113W, strain HOG1, stronger effect = lower value 1.05 | locus YLR221C, strain rsa3, stronger effect = lower value 0.984 | locus YLR258W, strain gsy2, stronger effect = lower value 0.999 | locus YLR262C, strain YPT6 (second series), stronger effect = lower value 0.966 | locus YLR262C, strain YPT6, stronger effect = lower value 1.02 | locus YLR268W, strain sec22, stronger effect = lower value 1.01 | locus YLR320W, strain mms22, stronger effect = lower value 0.995 | locus YLR330W, strain CHS5, stronger effect = lower value 1.02 | locus YLR342W, strain FKS1 (second series), stronger effect = lower value 1.03 | locus YLR342W, strain FKS1, stronger effect = lower value 0.996 | locus YLR357W, strain rsc2, stronger effect = lower value 0.969 | locus YLR370C, strain arc18, stronger effect = lower value 0.992 | locus YLR371W, strain rom2, stronger effect = lower value 1.01 | locus YLR384C, strain iki3, stronger effect = lower value 0.987 | locus YLR418C, strain cdc73, stronger effect = lower value 1 | locus YML016C, strain PPZ1, stronger effect = lower value 1.01 | locus YML032C, strain rad52, stronger effect = lower value 0.999 | locus YML120C, strain ndi1, stronger effect = lower value 0.999 | locus YML124C, strain tub3, stronger effect = lower value 1.02 | locus YMR058W, strain fet3, stronger effect = lower value 1 | locus YMR078C, strain ctf18, stronger effect = lower value 1.01 | locus YMR125W, strain sto1, stronger effect = lower value 1 | locus YMR129W, stronger effect = lower value 0.996 | locus YMR205C, strain PFK2, stronger effect = lower value 0.976 | locus YMR223W, strain ubp8, stronger effect = lower value 0.994 | locus YMR231W, strain pep5, stronger effect = lower value 0.986 | locus YMR263W, strain SAP30, stronger effect = lower value 1.01 | locus YMR307W, strain GAS1, stronger effect = lower value 1.08 | locus YNL067W, strain RPL9B, stronger effect = lower value 1.02 | locus YNL071W, strain lat1, stronger effect = lower value 0.997 | locus YNL153C, strain GIM3, stronger effect = lower value 1.01 | locus YNL183C, strain NPR1, stronger effect = lower value 0.98 | locus YNL209W, strain ssb2, stronger effect = lower value 1 | locus YNL233W, strain BNI4, stronger effect = lower value 1.02 | locus YNL248C, strain rpa49, stronger effect = lower value 0.951 | locus YNL250W, strain rad50, stronger effect = lower value 0.985 | locus YNL271C, strain bni1, stronger effect = lower value 0.995 | locus YNL298W, strain CLA4, stronger effect = lower value 1 | locus YNL307C, strain MCK1, stronger effect = lower value 1 | locus YNL322C, strain KRE1 (second series), stronger effect = lower value 1 | locus YNR049C, strain mso1, stronger effect = lower value 1 | locus YNR052C, strain pop2, stronger effect = lower value 1.01 | locus YOL012C, strain htz1 0.692 | locus YOL147C, strain pex11, stronger effect = lower value 1.01 | locus YOR001W, strain rrp6, stronger effect = lower value 0.998 | locus YOR061W, strain CKA2, stronger effect = lower value 1.02 | locus YOR069W, strain VPS5, stronger effect = lower value 1.01 | locus YOR070C, strain gyp1, stronger effect = lower value 0.992 | locus YOR080W, strain dia2, stronger effect = lower value 0.984 | locus YOR083W, strain WHI5, stronger effect = lower value 0.984 | locus YOR106W, strain vam3, stronger effect = lower value 1.01 | locus YOR136W, strain idh2, stronger effect = lower value 1 | locus YOR144C, strain elg1, stronger effect = lower value 1.01 | locus YOR184W, strain ser1, stronger effect = lower value 1.02 | locus YOR231W, strain MKK1, stronger effect = lower value 1.04 | locus YOR265W, strain rbl2, stronger effect = lower value 0.987 | locus YOR270C, strain vph1, stronger effect = lower value 1.05 | locus YOR290C, strain snf2, stronger effect = lower value 0.99 | locus YOR316C, strain cot1, stronger effect = lower value 1 | locus YPL051W, strain arl3, stronger effect = lower value 0.977 | locus YPL055C, strain LGE1, stronger effect = lower value 1.03 | locus YPL078C, strain atp4, stronger effect = lower value 0.998 | locus YPL106C, strain sse1, stronger effect = lower value 0.984 | locus YPL240C, strain hsp82, stronger effect = lower value 0.991 | locus YPL241C, strain CIN2, stronger effect = lower value 1.01 | locus YPL256C, strain CLN2, stronger effect = lower value 1.02 | locus YPR119W, strain clb2, stronger effect = lower value 1.01 | locus YPR141C, strain kar3, stronger effect = lower value 1.02 | locus YPR163C, strain tif3, stronger effect = lower value 1.01 | locus YPR167C, strain met16, stronger effect = lower value 1.01 | strain wtn01, stronger effect = lower value 0.983
